This note sets out measurements from PubChem BioAssay (NCATS).

Assay [1] in a line: Confirmation and Secondary Assay for Modulators of Hemoglobin Beta Chain Splicing at IVS2 654 locus (AID 910).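 Note: per-well total GFP intensity by laser scanning cytometry after 2-day treatment.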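 Note: potency is the fitted concentration of half-maximal effect; potency of activators that raise GFP signal by restoring correct splicing.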 A digest of the protocol: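 HeLa cells stably carrying EGFP interrupted by mutant beta-globin IVS2-654 intron (CMV-driven) were treated with compound for 2 days at 37C; corrected splicing was scored as total peak GFP intensity per well (488 nm excitation, 500-520 nm emission).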

Assay [2] is described as follows: qHTS Assay for Identification of Small Molecule Agonists for Hypoxia Response Element Signaling Pathway (AID 914; active = well fitted activation curve with a large enough effect in the signal ratio, with a control signal flat, not every such curve was filed as active; the % refers to the signal ratio). The conditions noted are these: ME-180 (cervical carcinoma) HRE-bla reporter, beta-lactamase ratio, CoCl2, 17 h; stronger effect = higher value. A digest of the protocol:
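Read-out: CCF4 FRET ratio of 460nm to 530nm emission (excitation 405nm) after 2.5 hours at room temperature, taken from HRE-bla ME-180 cells that had been exposed to compound and EC50 CoCl2 for 17 hours.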
In general terms: Quantitative high-throughput screening tests each substance at several concentrations.

Assay [3] is described as follows: qHTS Assay for Identification of Small Molecule Agonists for Thrombopoietin (TPO) Signaling Pathway (AID 917). Note: potency is the fitted concentration of half-maximal effect. Put shortly: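 Murine Ba/F3 cells stably expressing human TPO receptor and a Glycoprotein IIb promoter–luciferase reporter were IL-3-starved overnight, then treated with compounds plus TPO (26 pM final, its EC50) for 24 hrs at 37 C; luminescence was read.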

Assay [4] can be described thus: Cell Viability - LYMP2-001 (AID 921). Note: series mostly up to about 92 µM; nearly all actives have a fitted effect of over 70% in size. Put shortly: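 Human lymphoblastoid cells (Coriell), 2500 per well, were preincubated 5 hr at 37 C, then exposed to compounds in complete medium for 24 hr at 37 C. Cellular ATP was read by CellTiter-Glo luminescence; AC50 from Hill fits of concentration-response data.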
Assay [5] in a line: Confirmation and Secondary Assay for Modulators of Hemoglobin Beta Chain Splicing at IVS2 705 locus (AID 930).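 Note: HeLa cells stably expressing the EGFP-705 splicing reporter; GFP fluorescence per well restored by corrected splicing of the IVS2-705 intron in EGFP; series mostly up to about 46 µM.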 Put shortly:
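HeLa EGFP-705 reporter; 500 cells/well, o/n 37C 5% CO2; cpd 2 d; 488 ex/500-520 em laser scan; total peak GFP intensity/well. Ref: 500 nM […] antisense PNA.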

Assay [6] has as its target Muscarinic acetylcholine receptor M1 (Rattus norvegicus) (UniProt P08482). The assay is described as follows: qHTS Assay for Antagonists of Acetylcholine Muscarinic M1 Receptor: Measurement of IP-One Response (AID 944). Note: nearly all actives have a fitted effect of over 75% in size. Note: potency is the fitted concentration of half-maximal effect. A digest of the protocol: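 CHO cells expressing rat M1 receptor, recovered overnight, were pre-incubated 10 min with compound, then stimulated 30 min with carbachol at EC80 (200 nM) in LiCl-containing buffer, pH 7.4. IP1 accumulation was read by HTRF (620/665 nm).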

Assay [7] in a line: MultiTox-Fluor Cytotoxicity Assay - LYMP1-001 - Dead Cells (AID 946).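 Note: cells exposed to compound for 16 h.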 Put shortly: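 LYMP1-001 lymphoblastoid cells (2500/well) treated 16 h at 37 C. Dead-cell protease cleavage of bis-AAF-R110 read at Ex/Em 485/520. Normalized to DMSO and 15 uM tetraoctylammonium bromide; AC50 from Hill fits.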
The target in assay [8] is Pyruvate kinase (Leishmania mexicana) (UniProt Q27686). The assay is described as follows: qHTS Validation Assay for Inhibitors of Leishmania Mexicana Pyruvate Kinase (AID 945). Note: potency is the fitted concentration of half-maximal effect. Put shortly: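 Substrate mix (0.5 mM PEP, 0.1 mM ADP, 7 mM MgCl2, 50 mM KCl, pH 7.2 imidazole) received compound by pin tool, then 0.2 nM LmPYK E451W. After 1 h at room temperature, PKLight was added and luminescence measured.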

Assay [9] has as its target Muscarinic acetylcholine receptor M1 (Rattus norvegicus) (UniProt P08482). The assay is described as follows: qHTS Assay for Antagonists of Acetylcholine Muscarinic M1 Receptor: Kinetic Measurement of Intracellular Calcium Response (AID 943). Note: potency is the fitted concentration of half-maximal effect; nearly all actives have a fitted effect of over 75% in size. A digest of the protocol:
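CHO cells stably expressing rat M1 were loaded with no-wash Fluo-4 dye for 1 h at 37C, pre-incubated 10 min with compound, then challenged with EC80 carbachol (100 nM final); kinetic calcium read 4 min, peak/basal ratio.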

Assay [10] in a line: qHTS Assay for Identification of Small Molecule Antagonists for Thrombopoietin (TPO) Signaling Pathway (AID 918). Note: potency is the fitted concentration of half-maximal effect; nearly all actives have a fitted effect of over 60% in size. The conditions noted are these: TPO-dependent cell signaling reporter, antagonist mode. The method, then: NIH Molecular Libraries Screening Centers Network [MLSCN]
NIH Chemical Genomics Center [NCGC]
The thrombopoietin (TPO) signaling pathway was assayed in murine Ba/F3 cells stably transfected with the human TPO receptor and a luciferase reporter gene controlled by the Glycoprotein IIb promoter (provided by Axxam). BaF3 cells are an IL-3-dependent pro B cell line that upon TPO stimulation, undergo cell division and induce the megakaryocyte marker, Glycoprotein IIb. The assay was screened at the EC50 of TPO (26 pM) to identify inhibitors of the pathway.
NCGC Assay Protocol Summary:
Cells were maintained at 37 C and 5% CO2in RPMI with 10% fetal bovine serum, 0.5 ng/mL murine IL-3, 100U/ml penicillin and 100 ug/ml streptomycin. Prior to plating, cells were incubated overnight in medium without IL-3. Cells were plated at 250 cells/5uL/well into white solid 1536-well plates, 23 nL of compounds were delivered by a pin tool, and 1 uL of TPO (26 pM final concentration in IL-3 deficient medium) was added. Following 24 hrs of incubation at 37 C and 5% CO2, 4 uL of Steadylite detector mix (PerkinElmer) was added, the plates incubated at room temperature for 10 min and luminescence was measured for 10 s and 2X binning by a ViewLux detector (Perkin Elmer).

Values without a mark were called inactive. Records with an inconclusive call do not appear. A call without a number means that no potency is given here. Active and inactive are the calls of the source. Unless noted, calls come from the whole dose curve; as a rule, active = well fitted curve in the direction sought with a large enough effect; inconclusive = small, poorly fitted or top-dose-only effect, or another doubt; inactive = no such curve, though single readings can be large; an effect the other way counts as inactive or inconclusive.

Sequence of Pyruvate kinase (Leishmania mexicana) (Q27686 2-499 E452W): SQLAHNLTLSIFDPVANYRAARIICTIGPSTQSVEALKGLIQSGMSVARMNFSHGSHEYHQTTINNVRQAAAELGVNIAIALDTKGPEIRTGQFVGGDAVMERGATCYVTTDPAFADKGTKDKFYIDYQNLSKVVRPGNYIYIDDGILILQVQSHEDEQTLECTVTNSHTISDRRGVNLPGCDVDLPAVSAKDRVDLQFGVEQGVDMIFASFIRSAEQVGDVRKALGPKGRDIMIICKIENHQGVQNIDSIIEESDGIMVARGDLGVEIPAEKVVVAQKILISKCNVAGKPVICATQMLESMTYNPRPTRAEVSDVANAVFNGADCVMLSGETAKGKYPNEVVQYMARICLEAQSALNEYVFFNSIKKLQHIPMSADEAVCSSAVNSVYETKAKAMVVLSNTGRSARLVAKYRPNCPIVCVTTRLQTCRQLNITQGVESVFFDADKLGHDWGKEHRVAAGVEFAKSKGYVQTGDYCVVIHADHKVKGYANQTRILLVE
Sequence of Muscarinic acetylcholine receptor M1 (Rattus norvegicus) (P08482 whole entry, looked up): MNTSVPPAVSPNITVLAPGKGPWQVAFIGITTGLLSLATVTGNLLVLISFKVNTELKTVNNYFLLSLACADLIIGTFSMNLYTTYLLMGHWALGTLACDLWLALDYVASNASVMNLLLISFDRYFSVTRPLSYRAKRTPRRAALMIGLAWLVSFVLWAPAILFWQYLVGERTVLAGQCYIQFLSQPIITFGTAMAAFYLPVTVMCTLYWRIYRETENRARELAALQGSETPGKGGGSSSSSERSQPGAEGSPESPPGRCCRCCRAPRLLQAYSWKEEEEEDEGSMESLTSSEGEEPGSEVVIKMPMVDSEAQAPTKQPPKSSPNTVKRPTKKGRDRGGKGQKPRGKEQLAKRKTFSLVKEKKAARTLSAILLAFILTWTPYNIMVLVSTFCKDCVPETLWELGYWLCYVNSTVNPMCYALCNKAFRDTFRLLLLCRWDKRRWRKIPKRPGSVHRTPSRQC

For `Cn1c(=O)c2c(ncn2C)n(C)c1=O`, the Potency result in [1], in [3], in assay [6] and in assay [7] was “inactive” each time. In addition, in assay [2], the activation was -1.38%. Further, the call in assay [4] and in assay [5] was inactive.
As for `O=c1c(O)c(-c2ccc(O)c(O)c2)oc2cc(O)cc(O)c12`, the Potency entry in assay [1], in assay [3] and in assay [8] was “inactive” throughout. Also, the call in assay [5] was inactive.
Turning to `CC(C)C(=O)Nc1ccc([N+](=O)[O-])c(C(F)(F)F)c1`, the Potency result in assay [1], in [3], in assay [8] and in [7] was “inactive” in each case. For the same compound, the compound was classed as inactive in assay [4] and in [5].
For the compound `NS(=O)(=O)c1cc2c(cc1Cl)NCNS2(=O)=O`, the Potency entry in assay [1], in [3], in assay [8] and in [7] was “inactive” throughout. Moreover, the compound was called inactive in [4] and in [5].
Turning to `O=C(Nc1ccc([N+](=O)[O-])cc1Cl)c1cc(Cl)ccc1O`, in assay [1], the Potency entry is “inactive”. Moreover, the Potency in assay [3] was 100 nM (active); in assay [8], 2.51 µM (active). Further, in [5], the outcome was inactive.
With `CC12CC3CC(C)(C1)CC(N)(C3)C2`, the Potency result in [1] was “inactive”. Besides, the call in assay [5] was inactive.
For the compound `CC[C@@]1(O)C(=O)OCc2c1cc1n(c2=O)Cc2cc3c(CN(C)C)c(O)ccc3nc2-1`, the Potency in assay [1] was 12.6 µM (active). The result in assay [5] was inactive.
Take `CNCCCC12CCC(c3ccccc31)c1ccccc12`: the Potency result in assay [1] and in assay [8] was “inactive” throughout. For the same compound, the compound was classed as inactive in assay [5].
Turning to `CN1CCN(CCCN2c3ccccc3Sc3ccc(Cl)cc32)CC1`, the Potency entry in assay [1] and in assay [8] was “inactive” each time. Also, the outcome in assay [5] was inactive.
With `CN(C)c1nc(N(C)C)nc(N(C)C)n1`, the Potency entry in assay [1], in assay [3] and in assay [8] was “inactive” in each case. Moreover, the call in [5] was inactive.
As for `Cc1ccc(C(=O)Nc2ccc(S(=O)(=O)O)c3cc(S(=O)(=O)O)cc(S(=O)(=O)O)c23)cc1NC(=O)c1cccc(NC(=O)Nc2cccc(C(=O)Nc3cc(C(=O)Nc4ccc(S(=O)(=O)O)c5cc(S(=O)(=O)O)cc(S(=O)(=O)O)c45)ccc3C)c2)c1`, the Potency entry in assay [1], in [6] and in assay [8] was “inactive” throughout. For the same compound, the call in assay [5] was inactive. The Potency in [9] was 1.58 µM (active).
With `NC(CO)C(=O)NNCc1ccc(O)c(O)c1O` (configuration not stated), in assay [1], the Potency entry is “inactive”. Besides, the call in [5] was inactive.
On to `COc1ccccc1OCCNCC(O)COc1cccc2[nH]c3ccccc3c12` (configuration not stated), for which the Potency result in [1] is “inactive”. Besides, in assay [5], the result was inactive.
In the case of `CC(C)NCC(O)c1ccc(O)c(O)c1` (configuration not stated), the Potency entry in assay [1] and in [7] was “inactive” in each case. For the same compound, the compound was called inactive in [4] and in assay [5].
As for `Clc1ccc2c(c1)C(N1CCNCC1)=Nc1ccccc1O2`, the Potency entry in [1] and in [8] was “inactive” throughout. For the same compound, in assay [10], the Potency is 10 µM (active). In addition, in assay [5], the result was inactive.
As for `CN(C)C(=N)N=C(N)N`, in [1], the Potency entry was “inactive”. Moreover, in assay [5], the compound was classed as inactive.
With `Clc1ccccc1C(c1ccccc1)(c1ccccc1)n1ccnc1`, the Potency result in assay [1] and in [8] was “inactive” in each case. In addition, in [10], the Potency was 12.6 µM (active). Also, the outcome in [5] was inactive.
Regarding `CC(C(=O)O)c1cccc(C(=O)c2ccccc2)c1` (configuration not stated), the Potency result in assay [1] was “inactive”. The result in [5] was inactive.
In the case of `COc1ccccc1OCC(O)CN1CCN(CC(=O)Nc2c(C)cccc2C)CC1` (configuration not stated), the Potency result in assay [1] was “inactive”. For the same compound, the compound was classed as inactive in [5].
As for `CN(C)CCCN1c2ccccc2CCc2ccc(Cl)cc21`, the Potency result in assay [1] and in assay [8] was “inactive” in each case. The compound was called inactive in [5].
On to `CC1COc2c(N3CCN(C)CC3)c(F)cc3c(=O)c(C(=O)O)cn1c23` (configuration not stated), for which, in [1], the Potency result was “inactive”. The compound was called inactive in assay [5].
In the case of `OCCN(CCO)c1nc(N2CCCCC2)c2nc(N(CCO)CCO)nc(N3CCCCC3)c2n1`, the Potency entry in [1] and in [8] was “inactive” in each case. Further, the call in assay [5] was inactive.
Take `CCC1(C)CC(=O)NC1=O` (configuration not stated): in [1], the Potency entry is “inactive”. Moreover, the outcome in assay [5] was inactive.
On to `CN1CCN2c3ccccc3Cc3ccccc3C2C1` (configuration not stated), for which the Potency entry in assay [1] is “inactive”. Besides, in assay [5], the outcome was inactive.
Consider `CN(C)CCC=C1c2ccccc2C=Cc2ccccc21`, for which the Potency result in [1] and in assay [8] was “inactive” in each case. The compound was called inactive in assay [5]. The Potency in assay [9] is 0.0316 µM (active); in [6], 112 nM (active).
As for `CC(=O)OCC(CCn1cnc2cnc(N)nc21)COC(C)=O`, the Potency result in [1] was “inactive”. Besides, in assay [5], the outcome was inactive.
As for `CCCNCC(O)COc1ccccc1C(=O)CCc1ccccc1` (configuration not stated), the Potency entry in [1] is “inactive”. Moreover, the compound was classed as inactive in [5].
Turning to `O=C1c2c(O)ccc(O)c2C(=O)c2c(NCCNCCO)ccc(NCCNCCO)c21`, the Potency entry in assay [1] is “inactive”. Besides, the Potency was 0.0251 µM (active) in [10] and 5010 nM (active) in assay [6]. Besides, the compound was classed as inactive in assay [5].
For `COc1ccc2c(c1)c(CC(=O)O)c(C)n2C(=O)c1ccc(Cl)cc1`, the Potency result in [1], in assay [3] and in assay [7] was “inactive” throughout. Besides, the call in [5] was inactive.
As to `O=C(CCCN1CCC(O)(c2ccc(Cl)cc2)CC1)c1ccc(F)cc1`, the Potency result in [1] and in assay [8] was “inactive” throughout. Moreover, in [5], the result was inactive.
As for `CCCCc1oc2ccccc2c1C(=O)c1cc(I)c(OCCN(CC)CC)c(I)c1`, the Potency entry in assay [1], in assay [6] and in [8] was “inactive” in each case. Besides, in assay [5], the compound was classed as inactive.
For the compound `Cc1ccc(-c2cc(C(F)(F)F)nn2-c2ccc(S(N)(=O)=O)cc2)cc1`, the Potency result in [1] and in assay [7] was “inactive” in each case. Besides, the outcome in [4] and in assay [5] was inactive.
Take `COc1cc2nc(N(C)CCCNC(=O)C3CCCO3)nc(N)c2cc1OC` (configuration not stated): in [1], the Potency entry is “inactive”. The call in assay [5] was inactive.
For `O=C(c1ccc(OCCN2CCCCC2)cc1)c1c(-c2ccc(O)cc2)sc2cc(O)ccc12`, the Potency in [10] is 15.8 µM (active).
The same measure, in the same setting: under `Fc1ccc([C@@H]2CCNC[C@H]2COc2ccc3c(c2)OCO3)cc1` stands 12.6 µM (active).
